Screens (PubChem)
In the library only some 11% were active in any assay of this set; here they are far more common.
RORg inh: blocks mouse ROR gamma transcriptional activity. P51450. Drosophila S2 Gal4-RORgamma UAS-luciferase reporter, 20 h. Potency, µM (titrated, usually from 53.6 µM), inactives show at the top dose activity change, negative = inhibition, most hits filed as inhibitors. hit rate 5.4% among 310,000. AID 2551; further: potency means the concentration at half of the fitted maximal effect; on the % scale 0 is the no-effect control and ±100 the full control effect; nearly all actives have a fitted effect of over 60% in size
Target sequence (P51450 whole entry, looked up, the tested form may be a part): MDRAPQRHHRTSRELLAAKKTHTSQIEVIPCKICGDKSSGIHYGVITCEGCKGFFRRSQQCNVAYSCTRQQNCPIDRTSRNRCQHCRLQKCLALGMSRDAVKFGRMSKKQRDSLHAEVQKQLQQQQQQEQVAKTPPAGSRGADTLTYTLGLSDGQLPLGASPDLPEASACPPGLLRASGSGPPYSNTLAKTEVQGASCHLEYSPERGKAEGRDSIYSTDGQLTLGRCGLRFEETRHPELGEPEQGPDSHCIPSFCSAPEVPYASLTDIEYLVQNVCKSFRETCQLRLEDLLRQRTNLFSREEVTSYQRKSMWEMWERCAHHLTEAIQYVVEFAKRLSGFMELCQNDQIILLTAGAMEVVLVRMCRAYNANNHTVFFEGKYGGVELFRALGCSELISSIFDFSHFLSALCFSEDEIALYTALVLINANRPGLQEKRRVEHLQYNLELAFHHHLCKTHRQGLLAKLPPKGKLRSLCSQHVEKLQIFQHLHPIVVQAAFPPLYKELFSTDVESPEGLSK
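A Gal4/UAS one-hybrid system in insect cells: metallothionein-promoter Gal4–ROR gamma fusion plus Photinus luciferase reporter. Copper sulfate 700 uM final, 20 hr ambient incubation, luminescent detection after 10 min with reagent.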
VP16 counter: Gal4-VP16 reporter inhibition counter-screen. Potency, µM (top dose mostly 53.6 µM), without a hit: top-dose activity, negative = inhibition, most hits filed as inhibitors. Drosophila S2 Gal4-VP16 UAS-luciferase, luminescence, 20 h. AID 2546. hit rate 3.5% among 310,000;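 further: Gal4-VP16 expression switched on by copper sulfate through the metallothionein promoter; potency means the concentration at half of the fitted maximal effect; on the % scale 0 is the no-effect control and ±100 the full control effect; nearly all actives have a fitted effect of over 50% in size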
MCF10A rereplic: induces DNA re-replication in MCF 10a normal breast cells. hit rate 2.9% among 350,000. AID 624296. Potency, µM (titrated, usually from 46.1 µM), inactives show top-dose activity, positive = re-replication, most hits filed as activators. MCF 10A DNA re-replication, Hoechst nuclear intensity, 48 h; further: potency means the concentration at half of the fitted maximal effect; % of control where 0% means no effect; nearly all actives have a fitted effect of over 50% in size
SW480 rereplic: inducers of DNA re-replication in SW480 colon cancer cells | Potency, µM (highest dose often 46.1 µM), without a hit: top-dose re-replication activation, hits mostly activators | hit rate 1.8% among 340,000 | SW480 DNA re-replication, Hoechst DNA content imaging, 48 h; further: potency means the concentration at half of the fitted maximal effect; % of control where 0% means no effect; nearly all actives have a fitted effect of over 55% in size
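250 cells/well; 23 nL cpd via pin tool; 48 hr, 37 C, 5% CO2; Hoechst 40 min; imager read of total nuclear intensity, ex 405/em 500-530 nm.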
IL1B secr inh: blocks inflammasome-driven IL-1 beta release; THP-1 LPS/ATP IL-1B secretion, AlphaLISA, 16 h; stronger effect = lower value; activity change, % at 57.5 µM; AID 743279; hit rate 4.7% among 360,000; in the data active means activity change below about -50%; inconclusive means mostly about -30% to -49%; further: on the % scale 0 is the no-effect control and ±100 the full control effect
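THP-1 cells pretreated 1 hr with compounds (up to 57.5 uM final), then stimulated with LPS (250 ng/mL final) plus ATP (1.25 mM final); secreted IL-1B measured by AlphaLISA after 16 hr, decreased signal indicating inhibition.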
* = called active by the depositor; ? = inconclusive; / = no result given; [ ] = another dose, or the depositor's remark. Unless noted, the call rests on the fitted dose curve; in most records, active means well fitted curve in the direction sought with a large enough effect; inconclusive means small, poorly fitted or top-dose-only effect, or another doubt; inactive means no such curve, though single readings can be large; an effect the other way counts as inactive or inconclusive.

SMILES	RORg inh	VP16 counter	MCF10A rereplic	SW480 rereplic	IL1B secr inh
COC(=O)[C@]12CCCCC=C1N(Cc1cccc3ccccc13)C(=O)[C@H](CC(=O)NCc1cccc(C(F)(F)F)c1)C2	/	/	/	/	-73*
CCCCCCCCC[n+]1cccc2c3ccccc3ccc21	8.9µM*	2.5µM*	?	?	-7
CCCCCCCCOC(=O)c1cc([N+](=O)[O-])c(Sc2ncnc3nc[nH]c23)c([N+](=O)[O-])c1	/	/	4%	?	-71*
COc1cc(C(C[N+](=O)[O-])c2c(N)n(C)c(=O)n(C)c2=O)ccc1O (centres undefined)	14µM*	-86%	18µM*	?	-2
Cc1c(/C=N/NC(=O)c2cccs2)c2ccccc2n1Cc1ccccc1Cl	-11%	-16%	16µM*	15µM*	28
CCCCN(C(C)=O)c1c(CC)nc2ccc(C(=O)NCCOc3ccc(OC)cc3)cn12	/	/	/	/	-5
COc1ccc2oc(C(=O)NCc3cc(OC)c(OC)cc3OC)c(C)c2c1	35%	-4%	?	-21%	-14
O=S(=O)(NCC(c1ccco1)N1CCc2ccccc2C1)c1ccc(Br)cc1 (centres undefined)	/	/	4.1µM*	-461%	-26
COc1ccc(CN(C)CC(=O)Nc2sc3c(c2C#N)CCC3)cc1OC	?	-19%	?	12µM*	?
CCc1nc2ccc(C(=O)NCCCn3ccnc3)cn2c1N(C)C(=O)c1cccc(OC)c1	/	/	/	/	-5
COc1ccc(Cl)cc1NC(=O)CNc1ccccc1CN(C)C1CCCCC1	14%	-2%	10%	16%	-214*
Cc1ccc2c(c1)[C@H]1[C@H](CO2)[C@H](c2ccccc2)[C@]2(C)C(=O)Nc3cc(F)c(F)cc3C(=O)N12	/	/	5.2µM*	23µM*	?
CCOc1ccc(-n2c(-c3ccccc3)c[n+]3c2CCC3)cc1	?	8.9µM*	3%	16%	-68*
CCC(=O)OCC(=O)[C@@]1(OC(=O)CC)[C@@H](C)C[C@@H]2[C@H]3CCC4=CC(=O)C=C[C@]4(C)[C@@]3(F)[C@@H](O)C[C@@]21C	-25%	-1%	/	/	/
C[C@H](CO)N1C[C@H](C)[C@H](CN(C)C(=O)Nc2ccccc2F)OCc2cnnn2CCCC1=O	/	/	/	/	1
Cc1cc(N2CCN(C)CC2)ccc1NC(=O)c1c2c(nc3ccccc13)CCN(Cc1ccccc1)C2	11µM*	11µM*	24%	?	-100*
CC(C)(C)/C(O)=C/c1nc2ccccc2[nH]c1=O	-2%	-12%	12%	5%	-3
S=c1[nH]nc(COc2ccc(Cl)cc2Cl)n1-c1ccccc1	-33%[1.91 µM]	3.5µM*	0%	12%	-4
COC(=O)c1ccccc1NC(=O)CSc1nc(Nc2ccccc2)nc(N2CCOCC2)n1	37%	-12%	16%	-9%	0
CN(C)CCc1c[nH]c2ccc(CC3COC(=O)N3)cc12 (centres undefined)	-17%	4%	-1%	-15%	/
CCCN(CCC)CCNC(=O)c1cc2c(-c3ccc(Cl)cc3)nn(C)c2s1	-27%	-10%	?	?	-16
COc1ccc(CCN2CC(C(=O)NCCc3ncccc3C)CCC2=O)cc1 (centres undefined)	/	/	/	/	-21
CC1CCc2c(sc(/N=C/N(C)C)c2C#N)C1 (centres undefined)	?	10%	-35%	13%	-63*
CN(C)CCN(C(=O)c1ccc2ccccc2c1)c1nc2cc3c(cc2s1)OCCO3	2%	-5%	-2%	0%	0
Cc1ccc(C([O-])=C(C(=S)NCc2ccccc2)[n+]2cccc(CO)c2)cc1[N+](=O)[O-]	/	/	-12%	-27%	12
SMILES	RORg inh	VP16 counter	MCF10A rereplic	SW480 rereplic	IL1B secr inh
CC1CCC/C(=N\NC(=S)Nc2ccccc2)C1 (centres undefined)	7.9µM*	?	5%	-10%	-26
CN(C)CCNC(=O)c1cccc(-c2cccc3nncn23)c1	/	/	/	/	-16
CC(C)(C)c1nnc(N/N=C/c2cc(Br)ccc2O)n(N)c1=O	13µM*	10µM*	?	?	12
CC1=C(C(=O)O)CC(S(=O)(=O)O)C1(C)C (centres undefined)	/	/	-4%	-5%	3
CCCCN1C(=O)C(=O)NC[C@H]1Cc1cccc2ccccc12	/	/	/	/	20
CCOC(=O)c1c(C)n(-c2ccc(C)cc2)c2ccc(OCC(O)CNCCCO)cc12 (centres undefined)	7.1µM*	?	?	2%	-126*
CN1CCN(C(=O)CCN2C(=O)/C(=C/c3cccc(Br)c3)SC2=S)CC1	16µM*	-14%	15µM*	?	-76*
C(=NN1CCCCCC1)c1ccc2c(c1)OCO2	/	/	-1%	-3%	-16
CCOC(=O)CCCCCC(=O)Nc1ccc2c(c1)C(=O)N([C@@H](C)CO)C[C@H](C)[C@H](CN(C)C(=O)c1ccccc1)OCCCC[C@H](C)O2	/	/	/	/	-10
CN(CC(=O)Nc1cccc(F)c1)C(=O)/C=C/c1ccc(Br)s1	/	/	18%	2%	-29
CC1(C(=O)NS(=O)(=O)c2cccc(C#N)c2)CCN1C(=O)Cc1ccccc1Cl (centres undefined)	/	/	/	/	4
CC(C)CC1NC(=O)c2cc3ccccc3cc2-n2c1nc1cc(Cl)ccc1c2=O (centres undefined)	/	/	/	/	73
COc1cccc(/C=c2\s/c(=C/C(=O)c3ccc(C)cc3)[nH]c2=O)c1OC	-1%	-5%	14%	-4%	-27
CC1(C(=O)CSc2n[nH]c(-c3ccccc3Cl)n2)CCC(=O)O1 (centres undefined)	-14%	2%	/	/	/
O=C(Nc1cc(Cl)cc(Cl)c1)C1CCC(=O)N1Cc1ccccc1Cl (centres undefined)	?	16µM*	?	-1%	?
O=C(O)c1ccc(/C=N/n2c(C3CCCCC3)n[nH]c2=S)cc1	-21%	0%	8%	-1%	26
Cc1cccn2c(=O)c(/C=C(\C#N)C(=O)NC3CCS(=O)(=O)C3)c(Oc3ccccc3Cl)nc12 (centres undefined)	41%	1%	10%	-18%	14
CCN(CC)C(=O)CSC1=N/C(=C/c2ccco2)C(=O)N1c1ccc(OC)c(Cl)c1	-21%	?	?	1%	-54*
CCOc1ccc(-n2c(C)cc(C(=O)CCl)c2C)cc1	?	1%	12µM*	9.2µM*	-99*
CC(=O)SC1CC(=O)N(c2ccc(C(C)(C)C)cc2)C1=O (centres undefined)	7.1µM*	?	0%	?	-4
